Reference: the supplement of paper PMC10849652
Targets with a hit are over-represented here; the source holds about 8,800 in all. About 0.5% of all pairs of compound and target were hits.

Legend:
Assay in all cases: log2 fold change, soluble protein after heating vs DMSO (PISA); higher = thermal stabilisation; K562 lysate, 10 uM; active = over 0.2 and 3.5 SD of the protein, either way, in both replicates (recomputed)
alvocidib = compound: CN1CC[C@H](c2c(O)cc(O)c3c(=O)cc(-c4ccccc4Cl)oc23)[C@H](O)C1 [alvocidib]
How it was run: (§1)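 A 30 min treatment with 10 μM compound was applied to crude K562 extract at 1 mg/mL protein in PBS pH 7.4 with 1 mM MgCl2. Heating for 3 min spanned 48°C-58°C, after which aliquots were pooled, adjusted to 0.5% NP-40 at 4°C and spun at 21,000xg for 90 min. TMTpro 16plex LC-MS/MS of the supernatant, with channel sums equalised, gave values recorded as log-two fold change in thermal stability against solvent controls, from duplicates.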

Tubastatin A = compound: CN1CCc2c(c3ccccc3n2Cc2ccc(C(=O)NO)cc2)C1 [Tubastatin A]
How it was run: as §1

[1] = compound: CNC(=O)C1=CC=CC=C1NC2=NC(=NC=C2Cl)NC3=C(C=C(C=C3)N4CCOCC4)OC
How it was run: as §1

defactinib = compound: CNC(=O)c1ccc(Nc2ncc(C(F)(F)F)c(NCc3nccnc3N(C)S(C)(=O)=O)n2)cc1 [defactinib]
How it was run: as §1

[2] = compound: CNc1nc(-c2ccc3c(N)n[nH]c3c2)cc(N2C[C@@H](C(=O)NC3CCCCC3)CC[C@H]2C)n1
How it was run: as §1

encorafenib = compound: COC(=O)N[C@@H](C)CNc1nccc(-c2cn(C(C)C)nc2-c2cc(Cl)cc(NS(C)(=O)=O)c2F)n1 [encorafenib]
How it was run: as §1

[3] = compound: COC(=O)[C@H](CCSC)NC(=O)C1=C(C=C(C=C1)NC[C@H](CS)N)C2=CC=CC=C2
How it was run: as §1

alisertib = compound: COc1cc(Nc2ncc3c(n2)-c2ccc(Cl)cc2C(c2c(F)cccc2OC)=NC3)ccc1C(=O)O [alisertib]
How it was run: as §1

[4] = compound: COc1cc2nc(-c3cc(F)ccc3O)nc(N[C@@H]3CNC[C@H]3C(C)(C)O)c2cc1OC
How it was run: as §1

gefitinib = compound: COc1cc2ncnc(Nc3ccc(F)c(Cl)c3)c2cc1OCCCN1CCOCC1 [gefitinib]
How it was run: as §1

Sequence of UniProt Q9NQS1 (Q9NQS1 whole entry, looked up): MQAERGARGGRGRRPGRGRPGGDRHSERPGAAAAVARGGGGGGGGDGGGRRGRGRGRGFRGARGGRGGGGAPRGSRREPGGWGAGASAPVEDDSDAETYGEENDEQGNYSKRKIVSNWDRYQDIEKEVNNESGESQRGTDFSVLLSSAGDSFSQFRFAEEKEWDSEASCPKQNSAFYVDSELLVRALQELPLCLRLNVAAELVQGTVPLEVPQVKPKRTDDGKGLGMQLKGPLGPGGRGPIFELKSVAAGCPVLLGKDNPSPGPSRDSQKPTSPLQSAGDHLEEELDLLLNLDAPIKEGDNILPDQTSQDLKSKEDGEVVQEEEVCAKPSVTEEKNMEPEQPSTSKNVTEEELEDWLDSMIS
Sequence of UniProt P16152 (P16152 whole entry, looked up): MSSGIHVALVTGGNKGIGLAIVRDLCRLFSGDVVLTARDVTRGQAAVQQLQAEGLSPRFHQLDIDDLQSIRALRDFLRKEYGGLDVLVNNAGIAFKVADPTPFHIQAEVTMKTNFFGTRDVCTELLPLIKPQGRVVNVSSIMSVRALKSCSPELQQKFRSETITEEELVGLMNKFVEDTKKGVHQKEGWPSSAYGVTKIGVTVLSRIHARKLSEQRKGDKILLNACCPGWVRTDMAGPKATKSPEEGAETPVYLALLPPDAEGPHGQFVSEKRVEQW
Sequence of UniProt Q96NL8 (Q96NL8 whole entry, looked up): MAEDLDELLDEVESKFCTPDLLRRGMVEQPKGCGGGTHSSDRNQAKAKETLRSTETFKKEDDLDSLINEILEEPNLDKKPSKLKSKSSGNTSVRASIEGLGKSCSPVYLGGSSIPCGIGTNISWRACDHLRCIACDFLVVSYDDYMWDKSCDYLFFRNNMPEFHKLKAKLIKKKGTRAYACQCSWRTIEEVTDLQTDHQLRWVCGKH
Sequence of UniProt Q9UEE9 (Q9UEE9 whole entry, looked up): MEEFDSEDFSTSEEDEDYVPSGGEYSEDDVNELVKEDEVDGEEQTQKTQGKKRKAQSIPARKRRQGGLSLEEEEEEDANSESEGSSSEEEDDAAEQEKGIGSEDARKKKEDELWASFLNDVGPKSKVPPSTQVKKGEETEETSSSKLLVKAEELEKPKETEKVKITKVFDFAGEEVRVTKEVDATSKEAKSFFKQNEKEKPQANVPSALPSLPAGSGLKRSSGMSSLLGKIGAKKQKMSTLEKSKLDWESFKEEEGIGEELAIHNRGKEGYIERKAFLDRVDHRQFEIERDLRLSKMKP
Sequence of UniProt Q9H0Y0 (Q9H0Y0 whole entry, looked up): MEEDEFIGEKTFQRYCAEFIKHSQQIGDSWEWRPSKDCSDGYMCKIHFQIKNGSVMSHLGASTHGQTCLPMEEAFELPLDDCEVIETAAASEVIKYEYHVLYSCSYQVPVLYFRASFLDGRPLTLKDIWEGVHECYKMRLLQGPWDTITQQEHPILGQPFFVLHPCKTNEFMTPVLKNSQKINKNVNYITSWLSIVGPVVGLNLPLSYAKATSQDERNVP
Sequence of UniProt O95429 (O95429 whole entry, looked up): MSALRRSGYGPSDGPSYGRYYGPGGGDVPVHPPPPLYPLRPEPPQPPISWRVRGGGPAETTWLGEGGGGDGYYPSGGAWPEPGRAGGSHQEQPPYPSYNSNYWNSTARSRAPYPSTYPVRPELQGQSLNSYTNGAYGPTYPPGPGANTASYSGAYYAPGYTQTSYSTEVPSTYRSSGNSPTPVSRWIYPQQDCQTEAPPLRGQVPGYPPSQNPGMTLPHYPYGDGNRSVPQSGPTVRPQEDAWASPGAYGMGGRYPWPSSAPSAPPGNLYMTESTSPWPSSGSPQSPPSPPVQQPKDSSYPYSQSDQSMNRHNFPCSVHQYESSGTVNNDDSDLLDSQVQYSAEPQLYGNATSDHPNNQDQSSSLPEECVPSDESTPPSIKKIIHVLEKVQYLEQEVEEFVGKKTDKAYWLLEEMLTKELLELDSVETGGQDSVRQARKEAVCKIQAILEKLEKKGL
Sequence of UniProt Q3L8U1 (Q3L8U1 whole entry, looked up): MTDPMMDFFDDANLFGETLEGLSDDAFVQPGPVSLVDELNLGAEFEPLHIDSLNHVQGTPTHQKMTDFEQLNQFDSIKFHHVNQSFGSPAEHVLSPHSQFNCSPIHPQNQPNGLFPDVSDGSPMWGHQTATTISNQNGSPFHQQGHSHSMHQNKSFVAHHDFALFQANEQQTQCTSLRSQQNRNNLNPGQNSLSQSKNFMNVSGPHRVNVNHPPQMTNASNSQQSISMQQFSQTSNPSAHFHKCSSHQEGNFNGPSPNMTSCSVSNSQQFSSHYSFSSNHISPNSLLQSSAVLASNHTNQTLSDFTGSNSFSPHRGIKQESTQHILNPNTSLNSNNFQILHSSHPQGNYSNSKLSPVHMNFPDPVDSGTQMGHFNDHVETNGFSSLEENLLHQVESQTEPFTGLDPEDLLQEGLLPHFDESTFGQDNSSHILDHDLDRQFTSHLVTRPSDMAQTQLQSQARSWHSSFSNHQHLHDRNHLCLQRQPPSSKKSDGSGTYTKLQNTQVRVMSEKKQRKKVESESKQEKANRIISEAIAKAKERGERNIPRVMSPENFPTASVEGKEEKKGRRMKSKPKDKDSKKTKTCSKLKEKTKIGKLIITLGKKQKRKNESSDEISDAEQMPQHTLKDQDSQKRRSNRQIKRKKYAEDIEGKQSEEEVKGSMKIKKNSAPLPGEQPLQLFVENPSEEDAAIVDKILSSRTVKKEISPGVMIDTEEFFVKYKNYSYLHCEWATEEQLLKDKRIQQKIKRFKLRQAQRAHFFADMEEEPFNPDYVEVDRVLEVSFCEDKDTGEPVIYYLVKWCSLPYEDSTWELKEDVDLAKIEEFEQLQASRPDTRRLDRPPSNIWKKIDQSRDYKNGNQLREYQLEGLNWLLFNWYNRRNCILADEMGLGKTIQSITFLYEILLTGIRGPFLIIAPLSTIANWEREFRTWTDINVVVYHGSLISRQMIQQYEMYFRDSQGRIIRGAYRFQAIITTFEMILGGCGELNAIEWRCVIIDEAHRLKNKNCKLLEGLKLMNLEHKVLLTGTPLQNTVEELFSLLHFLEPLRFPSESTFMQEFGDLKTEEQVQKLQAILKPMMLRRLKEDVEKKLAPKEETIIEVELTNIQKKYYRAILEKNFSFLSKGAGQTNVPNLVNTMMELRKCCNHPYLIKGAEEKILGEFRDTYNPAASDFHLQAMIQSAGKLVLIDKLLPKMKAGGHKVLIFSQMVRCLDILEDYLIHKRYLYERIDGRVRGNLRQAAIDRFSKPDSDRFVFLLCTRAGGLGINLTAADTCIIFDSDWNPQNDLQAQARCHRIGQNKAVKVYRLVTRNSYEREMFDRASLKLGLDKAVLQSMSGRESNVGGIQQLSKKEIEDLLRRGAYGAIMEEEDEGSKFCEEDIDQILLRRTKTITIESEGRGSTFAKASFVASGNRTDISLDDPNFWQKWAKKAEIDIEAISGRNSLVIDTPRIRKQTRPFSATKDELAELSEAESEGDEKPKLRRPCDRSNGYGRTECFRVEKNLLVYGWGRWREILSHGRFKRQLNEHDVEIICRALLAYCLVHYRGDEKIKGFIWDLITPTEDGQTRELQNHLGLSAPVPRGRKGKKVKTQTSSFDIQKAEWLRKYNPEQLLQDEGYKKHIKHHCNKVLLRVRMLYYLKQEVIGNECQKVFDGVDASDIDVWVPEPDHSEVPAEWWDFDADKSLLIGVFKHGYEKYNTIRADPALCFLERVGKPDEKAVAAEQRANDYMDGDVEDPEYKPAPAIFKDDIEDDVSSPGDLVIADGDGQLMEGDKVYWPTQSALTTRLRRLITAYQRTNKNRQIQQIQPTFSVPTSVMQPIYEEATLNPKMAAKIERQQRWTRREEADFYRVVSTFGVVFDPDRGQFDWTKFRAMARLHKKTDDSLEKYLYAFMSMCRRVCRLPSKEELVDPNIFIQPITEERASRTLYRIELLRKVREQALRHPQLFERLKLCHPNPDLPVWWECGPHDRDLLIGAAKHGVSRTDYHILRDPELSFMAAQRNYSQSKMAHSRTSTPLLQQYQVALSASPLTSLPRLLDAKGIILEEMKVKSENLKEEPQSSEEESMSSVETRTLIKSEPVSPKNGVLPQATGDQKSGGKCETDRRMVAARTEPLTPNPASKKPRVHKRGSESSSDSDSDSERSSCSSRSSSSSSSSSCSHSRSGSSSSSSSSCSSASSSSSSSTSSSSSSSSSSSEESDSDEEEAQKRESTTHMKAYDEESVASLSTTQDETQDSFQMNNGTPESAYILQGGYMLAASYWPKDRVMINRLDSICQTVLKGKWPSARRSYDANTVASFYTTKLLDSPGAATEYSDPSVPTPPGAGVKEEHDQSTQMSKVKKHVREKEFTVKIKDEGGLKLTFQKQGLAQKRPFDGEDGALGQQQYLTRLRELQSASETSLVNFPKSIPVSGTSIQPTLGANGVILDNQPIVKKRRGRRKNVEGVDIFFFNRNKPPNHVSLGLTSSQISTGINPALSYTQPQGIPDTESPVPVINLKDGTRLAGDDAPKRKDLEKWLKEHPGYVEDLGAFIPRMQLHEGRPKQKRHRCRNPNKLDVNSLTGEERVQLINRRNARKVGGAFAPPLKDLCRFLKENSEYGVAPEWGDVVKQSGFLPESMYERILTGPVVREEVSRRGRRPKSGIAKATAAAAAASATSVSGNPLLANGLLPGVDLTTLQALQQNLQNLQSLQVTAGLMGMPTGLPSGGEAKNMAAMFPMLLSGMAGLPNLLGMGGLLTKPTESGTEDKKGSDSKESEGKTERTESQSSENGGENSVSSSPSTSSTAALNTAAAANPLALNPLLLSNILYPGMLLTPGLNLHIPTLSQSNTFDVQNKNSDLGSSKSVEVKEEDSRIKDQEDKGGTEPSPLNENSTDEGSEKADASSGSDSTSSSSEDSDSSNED
Sequence of UniProt Q6P1S2 (Q6P1S2 whole entry, looked up): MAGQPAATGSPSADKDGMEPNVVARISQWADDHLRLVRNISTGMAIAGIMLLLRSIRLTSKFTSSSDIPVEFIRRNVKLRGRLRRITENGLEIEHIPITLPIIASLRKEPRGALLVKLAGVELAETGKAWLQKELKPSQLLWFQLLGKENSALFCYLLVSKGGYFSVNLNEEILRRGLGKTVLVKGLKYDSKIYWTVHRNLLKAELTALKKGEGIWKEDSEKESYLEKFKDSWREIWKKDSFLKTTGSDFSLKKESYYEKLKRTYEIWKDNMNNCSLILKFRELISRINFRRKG

Row | Target | log2 fold change (alvocidib) | log2 fold change (Tubastatin A) | log2 fold change [1] | log2 fold change (defactinib) | log2 fold change [2] | log2 fold change (encorafenib) | log2 fold change [3] | log2 fold change (alisertib) | log2 fold change [4] | log2 fold change (gefitinib)
1 | BAG4 (UniProt O95429) | 0.04 (inactive) | -0.096 (inactive) | -0.01 (inactive) | -0.001 (inactive) | 0.023 (inactive) | -0.032 (inactive) | 0.005 (inactive) | -0.023 (inactive) | 0.003 (inactive) | 0.039 (inactive)
2 | ATF7IP2 (UniProt Q5U623) | -0.197 (inactive) | 0.071 (inactive) | -0.065 (inactive) | -0.072 (inactive) | – | – | – | 0.003 (inactive) | 0.064 (inactive) | 0.044 (inactive)
3 | CCDC25 (UniProt Q86WR0) | 0.132 (inactive) | 0 (inactive) | -0.012 (inactive) | -0.025 (inactive) | 0.075 (inactive) | 0.008 (inactive) | 0.083 (inactive) | -0.027 (inactive) | -0.005 (inactive) | 0.01 (inactive)
4 | BET1 (UniProt O15155) | 0.07 (inactive) | -0.038 (inactive) | 0.033 (inactive) | 0.058 (inactive) | 0.027 (inactive) | -0.062 (inactive) | -0.214 (active) | -0.023 (inactive) | -0.022 (inactive) | -0.045 (inactive)
5 | BUD23 isoform 3 (UniProt O43709) | -0.126 (inactive) | 0.14 (inactive) | 0.026 (inactive) | -0.046 (inactive) | -0.052 (inactive) | -0.017 (inactive) | 0.036 (inactive) | 0.082 (inactive) | 0.085 (inactive) | 0.054 (inactive)
6 | C5orf51 (UniProt A6NDU8) | 0.075 (inactive) | -0.123 (inactive) | -0.01 (inactive) | -0.045 (inactive) | -0.043 (inactive) | -0.006 (inactive) | 0.144 (inactive) | 0.023 (inactive) | 0.038 (inactive) | 0.056 (inactive)
7 | ATR (UniProt Q13535) | -0.134 (inactive) | -0.067 (inactive) | 0.029 (inactive) | -0.07 (inactive) | -0.001 (inactive) | 0.045 (inactive) | -0.193 (inactive) | 0.115 (inactive) | 0.077 (inactive) | 0.052 (inactive)
8 | C9orf72 (UniProt Q96LT7) | 0.001 (inactive) | 0 (inactive) | -0.036 (inactive) | – | 0.058 (inactive) | 0.125 (inactive) | 0.259 (active) | 0.014 (inactive) | 0.102 (inactive) | -0.106 (inactive)
9 | CFDP1 (UniProt Q9UEE9) | -0.104 (inactive) | 0.057 (inactive) | 0.042 (inactive) | -0.01 (inactive) | -0.051 (inactive) | 0.005 (inactive) | -0.021 (inactive) | -0.013 (inactive) | 0.015 (inactive) | -0.005 (inactive)
10 | CCNC (UniProt P24863) | 0.182 (inactive) | -0.079 (inactive) | -0.018 (inactive) | -0.073 (inactive) | -0.052 (inactive) | 0.041 (inactive) | 0.039 (inactive) | 0.009 (inactive) | -0.05 (inactive) | 0.017 (inactive)
11 | BCKDK (UniProt O14874) | 0.029 (inactive) | -0.117 (inactive) | -0.005 (inactive) | 0.029 (inactive) | -0.098 (inactive) | -0.061 (inactive) | 0.066 (inactive) | 0.023 (inactive) | -0.027 (inactive) | 0.053 (inactive)
12 | CDK17 isoform 2 (UniProt Q00537) | 0.599 (active) | -0.015 (inactive) | -0.051 (inactive) | 0.139 (inactive) | -0.018 (inactive) | 0.099 (inactive) | -0.129 (inactive) | -0.121 (inactive) | – | -0.132 (inactive)
13 | ATP2B4 (UniProt P23634) | -0.116 (inactive) | 0.015 (inactive) | -0.006 (inactive) | -0.043 (inactive) | 0.001 (inactive) | 0.021 (inactive) | -0.041 (inactive) | -0.104 (inactive) | 0.009 (inactive) | 0.023 (inactive)
14 | C8orf88 (UniProt P0DMB2) | 0.072 (inactive) | -0.064 (inactive) | 0.07 (inactive) | – | -0.015 (inactive) | – | – | – | – | –
15 | CDC7 (UniProt O00311) | -0.081 (inactive) | -0.112 (inactive) | 0.077 (inactive) | 0.007 (inactive) | 0.042 (inactive) | 0.011 (inactive) | 0.078 (inactive) | -0.059 (inactive) | -0.04 (inactive) | -0.036 (inactive)
16 | CACUL1 (UniProt Q86Y37) | 0.022 (inactive) | -0.029 (inactive) | -0.027 (inactive) | 0.027 (inactive) | -0.04 (inactive) | -0.02 (inactive) | -0.042 (inactive) | – | 0.212 (inactive) | –

Row | Target | log2 fold change (alvocidib) | log2 fold change (Tubastatin A) | log2 fold change [1] | log2 fold change (defactinib) | log2 fold change [2] | log2 fold change (encorafenib) | log2 fold change [3] | log2 fold change (alisertib) | log2 fold change [4] | log2 fold change (gefitinib)
17 | ATRIP (UniProt Q8WXE1) | 0.012 (inactive) | -0.105 (inactive) | -0.074 (inactive) | -0.114 (inactive) | -0.141 (inactive) | 0.068 (inactive) | -0.061 (inactive) | 0.016 (inactive) | 0.03 (inactive) | 0.026 (inactive)
18 | CHD9 (UniProt Q3L8U1) | 0.027 (inactive) | 0.055 (inactive) | -0.064 (inactive) | -0.147 (inactive) | -0.137 (inactive) | – | – | -0.369 (inactive) | – | 0.111 (inactive)
19 | CCDC85B (UniProt Q15834) | 0.016 (inactive) | 0.016 (inactive) | 0.217 (inactive) | 0.183 (inactive) | -0.08 (inactive) | 0.255 (inactive) | -0.481 (inactive) | – | -0.508 (active) | –
20 | CBR1 (UniProt P16152) | -0.013 (inactive) | 0.015 (inactive) | -0.006 (inactive) | 0.008 (inactive) | -0.041 (inactive) | 0 (inactive) | 0.02 (inactive) | -0.024 (inactive) | 0.023 (inactive) | -0.068 (inactive)
21 | C3orf33 (UniProt Q6P1S2) | -0.166 (inactive) | 0.124 (inactive) | -0.084 (inactive) | 0.224 (inactive) | 0.115 (inactive) | – | – | -0.13 (inactive) | -0.111 (inactive) | 0.006 (inactive)
22 | CDC40 (UniProt O60508) | 0.016 (inactive) | 0.147 (inactive) | 0.045 (inactive) | -0.002 (inactive) | 0.069 (inactive) | 0.095 (inactive) | 0.069 (inactive) | -0.049 (inactive) | 0.034 (inactive) | -0.021 (inactive)
23 | AUH (UniProt Q13825) | 0.221 (inactive) | 0.147 (inactive) | 0.057 (inactive) | -0.169 (inactive) | 0.049 (inactive) | 0.015 (inactive) | 0.023 (inactive) | – | -0.052 (inactive) | –
24 | ATG10 (UniProt Q9H0Y0) | 0.106 (inactive) | -0.035 (inactive) | 0.01 (inactive) | -0.037 (inactive) | -0.022 (inactive) | 0.024 (inactive) | 0.025 (inactive) | 0.032 (inactive) | – | 0.04 (inactive)
25 | CDK5RAP1 (UniProt Q96SZ6) | 0.019 (inactive) | -0.023 (inactive) | -0.06 (inactive) | 0.018 (inactive) | -0.024 (inactive) | -0.057 (inactive) | 0.029 (inactive) | -0.003 (inactive) | – | -0.007 (inactive)
26 | BRD2 isoform 2 (UniProt P25440) | 0.06 (inactive) | 0.002 (inactive) | 0.059 (inactive) | -0.187 (inactive) | 0.068 (inactive) | 0.084 (inactive) | -0.118 (inactive) | 0 (inactive) | 0.019 (inactive) | -0.009 (inactive)
27 | CAPNS1 (UniProt P04632) | 0.021 (inactive) | -0.022 (inactive) | 0.032 (inactive) | 0.027 (inactive) | -0.005 (inactive) | 0.022 (inactive) | -0.129 (inactive) | -0.012 (inactive) | -0.051 (inactive) | -0.062 (inactive)
28 | C8orf37 (UniProt Q96NL8) | -0.146 (inactive) | 0.022 (inactive) | -0.035 (inactive) | 0.281 (inactive) | -0.099 (inactive) | 0.018 (inactive) | -0.011 (inactive) | – | 0.162 (inactive) | –
29 | ATP11A (UniProt P98196) | -0.002 (inactive) | -0.047 (inactive) | -0.021 (inactive) | -0.017 (inactive) | -0.022 (inactive) | 0.028 (inactive) | -0.065 (inactive) | -0.083 (inactive) | 0.01 (inactive) | 0.031 (inactive)
30 | BTRC (UniProt Q9Y297) | -0.05 (inactive) | -0.019 (inactive) | -0.049 (inactive) | -0.018 (inactive) | – | 0.035 (inactive) | 0.172 (inactive) | -0.022 (inactive) | 0.096 (inactive) | -0.058 (inactive)
31 | AVEN (UniProt Q9NQS1) | -0.047 (inactive) | -0.154 (inactive) | 0.049 (inactive) | -0.097 (inactive) | 0.082 (inactive) | 0.017 (inactive) | 0.016 (inactive) | 0.061 (inactive) | – | -0.09 (inactive)
